These results are taken from PubChem BioAssay AID686978 (National Center for Advancing Translational Sciences (NCATS), 2013).

“And” between values parts separate entries of the source, which are not always exact repeats. Equal entries are not always repeated. Screen size: about 420,000 compounds; about 64,000 (15%) were called active. Roughly 27% stayed inconclusive and do not appear here. The call rests on the fitted dose curve; in most records, active means well fitted inhibition curve with a large enough effect; inconclusive means small, poorly fitted or top-dose-only effect; inactive means flat fitted curve, though single readings scatter. These entries were drawn from the full list. Entries that show only a call come without a potency.
Potency means the concentration at half of the fitted maximal effect.

The nature of this assay: qHTS for Inhibitors of human tyrosyl-DNA phosphodiesterase 1 (TDP1): qHTS in cells in absence of CPT. Further: nearly all actives have a fitted effect of over 55% in size. Conditions: DT40 Tdp1-/- hTDP1 cells, no CPT, ATP luminescence, 48 h; activity change, negative = growth inhibition: at 46.2 µM (top of the series). The procedure, abridged: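 Cells were dispensed at 400 per well, compounds added by pin tool, plates incubated ≥48 hr at 37 °C, then CellTiter-Glo added for 30 min at room temperature before luminescence reading. Line: DT40 Tdp1-/- complemented with hTDP1; camptothecin omitted.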
On the technique in general: In qHTS, concentration-response curves come from the screen itself.
Take `Cc1ccc(NS(=O)(=O)c2ccc(-c3coc(C)n3)cc2)c(C)c1`: the Potency entry is “inactive”.
For `COC(=O)c1c(NC(=O)C(=O)N2CCCCC2)sc2c1CC(C)(C)OC2`, the Potency result is “inactive”.
The entry for `O=C(c1cn(-c2ccccc2)nc1-c1cccnc1)N1CCCCC1` is “inactive”.
Consider `COc1ccc(-c2ccc(CN3C(CC(C)C)C(=O)N(Cc4cn(CC5CCCCC5)nn4)CCS3(=O)=O)cc2)cc1` (stereo unspecified), for which the Potency was 9.2 µM (active).
`COc1ccc(OC)c(NC(=O)c2cccc(S(=O)(=O)N3CCN(C(C)=O)CC3)c2)c1`: the Potency entry is “inactive”.
Consider `O=C(c1csnn1)N1CCC2(CCN(Cc3nccs3)CC2)CC1`, for which the Potency entry is “inactive”.
With `COc1ccc(NC(=O)CSc2nncc(=O)n2N)cc1OC` the entry was “inactive”; with `CCC1CO/C(=C(\C(=C(Cl)Cl)N2CCOCC2)[N+](=O)[O-])N1` (stereo unspecified), “inactive”.
The entry for `O=C(O)CCN1C(=O)CC2(CCCCC2)C1=O` is “inactive”.
The entry for `COc1ccc(-c2c(C)nn3c(N4CCC(C(=O)NCCC(C)C)CC4)cc(C)nc23)cc1OC` is “inactive”; for `COc1ccccc1CNCc1ccc(C(=O)O)s1` it is “inactive”; for `Cc1cc(C)c(OCC(=O)N(Cc2cccs2)C2CCS(=O)(=O)C2)c(C)c1` (stereo unspecified) it is “inactive”.
As to `Cc1cccc2c1N(CCOc1ccccc1)C(=O)C2=O`, the Potency is 1.3 µM (active).
`CCOC(=O)Cc1ncccc1C(=O)Nc1ccc(OC(F)(F)F)cc1`: the Potency was 14.6 µM (active).
Take `O=S(=O)(c1ccc2nc(NCc3ccccc3Cl)ccc2c1)N1CCCCC1`: the Potency is 10.3 µM (active).
As for `O=C(c1cccnc1)N(Cc1ccccc1)C(=O)c1cccnc1`, the Potency result is “inactive”.
For `CCOc1n[nH]c(-c2ccccc2)n1`, the Potency entry was “inactive”.
For `COc1ccc(Cn2ccnc2SCC(=O)NCc2ccco2)cc1`, the Potency result is “inactive”.
With `O=C(CN1CCCCCC1)Nc1c(Cl)cc(Cl)cc1Cl` the entry was “inactive”; with `O=S(=O)(Nc1ccccn1)c1cccc(S(=O)(=O)c2ccc(Cl)cc2)c1`, “inactive”; with `Cc1ccc(NC(=O)COC(=O)C2C3CC4OC(=O)C2C4C3)cc1Cl` (stereo unspecified), “inactive”.
The entry for `Cn1c(-c2ccc(C(F)(F)F)cc2)cc2onc(-c3ccccc3)c2c1=O` is “inactive”.
The entry for `COCC(=O)Nc1ccc(Br)cc1` is “inactive”.
For the compound `Cc1nnc(N/N=C/C2CC=CCC2)[nH]c1=O` (stereo unspecified), the Potency result was “inactive”.
With `COc1ccc2c(c1)OC(O)(C(F)(F)C(F)F)CC2=O` (stereo unspecified) the figure was 23.1 µM (active); with `CC/C(=N\NC(=O)c1c(C)nc2ccccn12)c1ccc(Cl)cc1`, “inactive”.
With `Cc1cc(=O)oc(C)c1C(=O)N1CCCCC1` the entry was “inactive”; with `[2H]C(CCOS(N)(=O)=O)c1ccccc1` (stereo unspecified), “inactive”.
With `CCn1c(NCCc2ccc(OC)c(OC)c2)nc2c1c(=O)n(C)c(=O)n2C` the figure was 7.31 µM (active); with `COC(=O)c1cccc([N+](=O)[O-])c1CS(=O)(=O)c1ccc(C)cc1`, “inactive”; with `CN(c1ccccc1)c1nc(N)c([N+](=O)[O-])c(NCc2ccco2)n1`, “inactive”.
Regarding `Cc1ccc(-n2ccc(=O)c(C(=O)O)n2)cc1`, the Potency result is “inactive”.
On to `Cc1cc(N)n(-c2ccc(S(=O)(=O)N3CCCC3)cc2[N+](=O)[O-])n1`, for which the Potency entry is “inactive”.
Turning to `NC1=NN(c2cccc(C(=O)O)c2)C(=O)C1`, the Potency entry was “inactive”.
Take `O=S(=O)(c1cc(Cl)ccc1Cl)N1CCN(Cc2ccco2)CC1`: the Potency entry was “inactive”.
Consider `CC(NC(=O)C(=O)N/N=C/c1ccc(Cl)cc1)c1ccccc1` (stereo unspecified), for which the Potency result is “inactive”.
With `CC(=O)c1ccc2c(c1)c1ccccc1n2CC(C)C`, the Potency entry is “inactive”.
The entry for `c1ccc2cc(OCCN3CCCC3)ccc2c1` is “inactive”; for `CCOC(=O)/C(=N\Nc1ccccc1[N+](=O)[O-])c1csc(Nc2ccccc2)n1` it is 16.4 µM (active).
`CC(C)N(c1ccccc1)c1ncnc(NCCC(=O)O)c1[N+](=O)[O-]`: the Potency entry was “inactive”.
The figure for `Cc1[nH]c(=O)c(C(=O)/C=C/c2ccccc2)c2c1CCCC2` is 5.8 µM (active).
With `COc1ccc2c(c1)CC[C@@H]1[C@@H]2CC[C@]2(C)C(=O)CC[C@@H]12` the entry was “inactive”; with `Cc1c(C(=O)NCC2CCCN(C)C2)cnn1-c1nccc(-c2ccco2)n1` (stereo unspecified), “inactive”.
Consider `NC(=O)CSc1nnc(NC(=O)c2ccc3ccccc3c2)s1`, for which the Potency result is “inactive”.
`COc1ccc(S(=O)(=O)N2CCC(C(=O)N3CCOCC3)CC2)cc1OC`: the Potency entry is “inactive”.
With `CN(c1ccccc1)S(=O)(=O)c1ccc(Cl)c(C(=O)OCC(=O)NCc2ccco2)c1`, the Potency result is “inactive”.
With `COC(C/C=C/C(=O)[C@@H](C)OCc1ccccc1)OC` the figure was 18.4 µM (active); with `Cc1ccccc1N1CC(c2nc3ccccc3[nH]2)CC1=O` (stereo unspecified), “inactive”.
With `CC(=O)N1C[C@@H](CO)[C@@H](N(C)C(=O)c2ccco2)C[C@H]1c1ccccc1` the entry was “inactive”; with `O=C(NCC(O)c1nc2ccccc2[nH]1)c1ccc(Br)cc1` (stereo unspecified), “inactive”; with `Cc1cccc([C@@H]2[C@@H]3C(=O)N(C)C(=O)[C@@H]3[C@@H]3C(=O)Nc4ccccc4C(=O)N23)c1`, “inactive”.
As to `Cc1oc2cc3oc(=O)ccc3cc2c1C`, the Potency entry is “inactive”.
For the compound `CC(C)CN(C(=O)c1cccc(S(=O)(=O)N2CCCCC2)c1)C1CCS(=O)(=O)C1` (stereo unspecified), the Potency entry was “inactive”.
With `CC(C)(C)N1CC(c2nc3ccccc3n2Cc2ccc(F)cc2)CC1=O` (stereo unspecified) the entry was “inactive”.
With `Cc1cccc(NC(=O)c2ccccc2NC(=O)C(C)(C)C)n1`, the Potency entry is “inactive”.
The entry for `COc1ccc(N(C)C(=O)C2CCN(S(=O)(=O)c3cc(Br)cc4c3N(C(C)=O)CC4)CC2)cc1` is “inactive”.
As to `CCOC(=O)c1cccc(NC(=O)c2cc(CN3CCCC3)on2)c1`, the Potency result was “inactive”.
The figure for `CCN(CC)S(=O)(=O)c1ccc2[nH]cc(C(=O)NCCc3ccccc3)c(=O)c2c1` is 14.6 µM (active).
The entry for `COCCn1c(C)cc(C(=O)COC(=O)CNC(=O)c2ccco2)c1C` is “inactive”; for `COc1ccc([N+](=O)[O-])cc1-c1nc2ccccc2nc1-c1ccccc1` it is “inactive”.
With `COc1cccc(/C=N/Nc2ncc(C(F)(F)F)cc2Cl)c1O` the figure was 4.11 µM (active); with `Cc1ccccc1-n1c(SCC(=O)Nc2cccc3ccccc23)nc(O)cc1=O`, “inactive”.
As to `CN(Cc1cccs1)C(=O)Cc1c[nH]c2ccccc12`, the Potency entry is “inactive”.
In the case of `CN1CCN(NC(=O)Nc2ccc(Br)cc2)CC1`, the Potency entry is “inactive”.
For the compound `Nc1nnc(C2CCCC2)s1`, the Potency result is “inactive”.
The figure for `Cc1ccc(NC(=O)C2CCCN2S(=O)(=O)c2cccc3cccnc23)c(C)c1` (stereo unspecified) is 18.4 µM (active) and 16.4 µM (active); for `O=C(Nc1cccnc1)c1cc(Cl)ccc1Cl` it is “inactive”; for `O=C(COC(=O)[C@H](Cc1ccccc1)NC(=O)c1cccs1)Nc1cc(F)ccc1F` it is “inactive”.
The figure for `COc1ccc(/C=N/Nc2cc(N3CCOCC3)nc(C)n2)c(OC)c1` is 20.6 µM (active); for `CCCNC(=O)c1cc(C2CCCCN2C(=O)OC)on1` (stereo unspecified) it is “inactive”.
In the case of `CN(CC(=O)Nc1ccc(F)cc1)CC(=O)N1CCCCC1`, the Potency entry is “inactive”.
The figure for `CC(=O)c1ccc(NC(=O)CSc2c(C(C)C)cnc3c2c(=O)n(C)c(=O)n3C)cc1` is 14.6 µM (active); for `COc1ccccc1/C=C/C(=O)OCC(=O)NC1CCCCCC1` it is “inactive”.
The entry for `CCOc1ccc(NC(=O)CN(C)C(=O)CCSc2ccc(F)cc2)cc1OCC` is “inactive”; for `O=C(O)c1ccc(NC(=O)c2cn(-c3ccccc3)nc2-c2ccc(Cl)cc2)cc1` it is 16.4 µM (active); for `CCOC(=O)c1cc(-c2sc(NC(=O)c3ccccc3)nc2C)n(Cc2ccccc2)n1` it is 18.4 µM (active).
In the case of `CCCCCOc1ccc(CSC2=NCCN2)cc1[N+](=O)[O-]`, the Potency was 23.1 µM (active).
For the compound `CCOC(=O)CNc1nc(Cl)nc(Nc2ccc(OC)cc2OC)n1`, the Potency result is “inactive”.
With `CC(C)NC(=O)C1(C)CCCCCN1C(=O)c1ccc(-c2ccccc2)cc1` (stereo unspecified) the figure was 9.2 µM (active); with `Cc1ccc(CNS(=O)(=O)c2ccc(-c3cc(C(F)(F)F)on3)s2)cc1`, “inactive”.
`CCOc1ccc(S(=O)(=O)NCCCn2ccnc2)cc1NC(C)=O`: the Potency result was “inactive”.
The entry for `CCNC(=S)N(CCN(CC)CC)Cc1cc2cc3c(cc2[nH]c1=O)OCO3` is “inactive”; for `Cc1ccc(-c2c[n+](=O)c3c(n2[O-])CCC3)cc1` it is “inactive”.
With `COc1cccc(NC(=O)COC(=O)/C=C/c2ccco2)c1` the entry was “inactive”.
With `CCOC(=O)[C@]12CCC=C1N(Cc1ccco1)C(=O)[C@H](CC(=O)NCc1cccc(C(F)(F)F)c1)C2` the figure was 25.9 µM (active).
For the compound `COc1ccc(CCNC(=O)/C(C#N)=C2\N=C(NC(=O)c3cccs3)c3ccccc32)cc1`, the Potency was 10.3 µM (active).
The entry for `CCCNC(=O)C1(C)CCN(C(=O)c2cc(F)ccc2C)C1` (stereo unspecified) is “inactive”; for `CS(=O)(=O)c1ccccc1C(=O)Nc1ccc2sccc2c1` it is “inactive”; for `Cc1sc2ncn(CC(=O)NCCN(C)C)c(=O)c2c1S(=O)(=O)N1CCC(C)CC1` it is “inactive”.
The entry for `COc1ccc(Cl)cc1NC(=O)CN(C)C(=O)CNC(=O)C12CC3CC(CC(C3)C1)C2` is “inactive”; for `N=c1oc2ccccc2cc1C(=O)N/N=C/c1ccccc1` it is “inactive”; for `CCc1ccc2oc(-c3ccc(C)c(NC(=O)/C=C/c4ccco4)c3)nc2c1` it is 18.4 µM (active).
With `COCc1cc(C)nc(SCC(=O)Nc2cccc(C)c2)c1C#N`, the Potency result was “inactive”.
For `CC(NC(=S)Nc1ccc(OC(F)F)cc1)c1ccc(F)cc1` (stereo unspecified), the Potency is 16.4 µM (active).
The entry for `Cc1cccc(CSc2ccc(-c3cccs3)nn2)c1` is “inactive”; for `NC(=O)CC[C@@H]1NC(=O)[C@@H]2CCCN2C(=O)c2cc([N+](=O)[O-])cc(F)c2NCCC[C@@H](C(N)=O)NC1=O` it is “inactive”; for `N#Cc1cccc(NC(=O)CCC2CCCC2)c1` it is “inactive”.
On to `N#Cc1nc(COc2ccc(Cl)cc2)oc1N1CCCC1`, for which the Potency result was “inactive”.
With `NC(=O)[C@H]1CC2(CC(c3cccc(NC(=O)[C@H]4CCC(=O)N4)c3)=NO2)CN1C(=O)c1ccccc1C(=O)c1ccccc1` (stereo partly specified) the entry was “inactive”; with `COc1ccc(CNC(=O)c2nnn(CC(=O)Nc3cc(C)cc(C)c3)c2N)cc1`, “inactive”; with `COc1cc(Cl)c(NC(=O)C(NS(=O)(=O)c2cccs2)C(C)C)c(OC)c1` (stereo unspecified), “inactive”.
With `COC(=O)COc1ccc(S(=O)(=O)Nc2ccc(NC(C)=O)cc2)cc1` the entry was “inactive”; with `COc1ccc2oc(=O)c(-c3cn4c(n3)sc3cc(OC)ccc34)cc2c1`, “inactive”; with `COc1ccccc1CNC(=O)CCCCn1c(=O)c2ccccc2n(CC(=O)Nc2cc(Cl)ccc2C)c1=O`, 10.3 µM (active).
With `CCOC(=O)c1c(C)[nH]c(C)c1C(=O)CSc1nc(N)cc(N)n1` the entry was “inactive”; with `NC(=O)c1cc(S(=O)(=O)NCCCc2ccco2)cs1`, 8.2 µM (active).
